# Laboratory results reported in the supplement of paper PMC12645437, “Orthogonal IMiD-Degron Pairs Induce Selective Protein Degradation in Cells” (ACS Chemical Biology, 2025).
# Over roughly 8,300 sequences, “log2 fold change of degron read counts, EGFP-low vs EGFP+ sorted cells (limma voom), compound-induced degradation” has its median near -1.1; the highest 2% begin near 3.2. This is one part of a sample in which the highest values are shown more often than they occur.
# T1: CRBN, Q96SW2
# T1 chain: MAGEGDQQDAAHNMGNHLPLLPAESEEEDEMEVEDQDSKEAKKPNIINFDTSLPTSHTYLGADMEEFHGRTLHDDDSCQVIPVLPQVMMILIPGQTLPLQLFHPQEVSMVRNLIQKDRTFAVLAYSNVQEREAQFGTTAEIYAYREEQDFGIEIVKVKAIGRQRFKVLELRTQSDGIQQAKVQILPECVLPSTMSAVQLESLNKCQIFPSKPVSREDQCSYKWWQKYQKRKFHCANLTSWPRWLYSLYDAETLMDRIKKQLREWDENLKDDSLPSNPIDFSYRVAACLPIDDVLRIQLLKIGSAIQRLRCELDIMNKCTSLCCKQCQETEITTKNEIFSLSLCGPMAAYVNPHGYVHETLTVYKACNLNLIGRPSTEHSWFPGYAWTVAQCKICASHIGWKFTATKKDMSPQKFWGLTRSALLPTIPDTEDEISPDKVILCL
# Target: T1, CRBN, Q96SW2
# Assay: log2 fold change of degron read counts, EGFP-low vs EGFP+ sorted cells (limma voom), compound-induced degradation; higher = more compound-induced degradation of the degron-EGFP fusion; degrons are variants of IKZF1/3 zinc finger 2; compound dose not given here
# Details: Jurkat, 18 h
# [1] = compound: compound 19 (5-tert-butyl-thalidomide)
# [2] = compound: compound 22 (5-morpholino-thalidomide)
# [3] = compound: compound 33 (diphenyl IMiD analogue)
# 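Further: pooled lentiviral library of zinc finger degron-EGFP fusions in mCherry-positive Jurkat cells, FACS-sorted after compound exposure, with degron abundance counted by next-generation sequencing.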
sequence,measurement,setting,value
"FCCSVCGHLFTQKGNLLRHIKL [46F_47C_49S_50V_52G_53H_54L_55F_67L_, Q9UKT9]",log2 fold change of degron read counts,[1],-2.25
same,log2 fold change of degron read counts,[2],-2.38
same,log2 fold change of degron read counts,[3],-2.22
same,log2 fold change of degron read counts,compound: thalidomide,-2.25
"FRCEQCGAGFTQKGNLLRHIKL [46F_47R_49E_50Q_52G_53A_54G_55F_67L_, Q9UKT9]",log2 fold change of degron read counts,[1],-0.467
same,log2 fold change of degron read counts,[2],-1.48
same,log2 fold change of degron read counts,[3],0.986
same,log2 fold change of degron read counts,compound: thalidomide,-0.649
"FSCNVCGAEFTQKGNLLRHIKL [46F_47S_49N_50V_52G_53A_54E_55F_67L_, Q9UKT9]",log2 fold change of degron read counts,[1],-1.82
same,log2 fold change of degron read counts,[2],-2
same,log2 fold change of degron read counts,[3],-0.491
same,log2 fold change of degron read counts,compound: thalidomide,-1.04
"FLCNQCGHTFTQKGNLLRHIKL [46F_47L_49N_50Q_52G_53H_54T_55F_67L_, Q9UKT9]",log2 fold change of degron read counts,[1],-2.86
same,log2 fold change of degron read counts,[2],-3.5
same,log2 fold change of degron read counts,[3],-3.07
same,log2 fold change of degron read counts,compound: thalidomide,-2.79
"FICSVCGHTFTQKGNLLRHIKL [46F_47I_49S_50V_52G_53H_54T_55F_67L_, Q9UKT9]",log2 fold change of degron read counts,[1],-2.11
same,log2 fold change of degron read counts,[2],-2.3
same,log2 fold change of degron read counts,[3],-3.14
same,log2 fold change of degron read counts,compound: thalidomide,-2.67
"FFCDICGATFTQKGNLLRHIKL [46F_47F_49D_50I_52G_53A_54T_55F_67L_, Q9UKT9]",log2 fold change of degron read counts,[1],2.91
same,log2 fold change of degron read counts,[2],2.77
same,log2 fold change of degron read counts,[3],0.337
same,log2 fold change of degron read counts,compound: thalidomide,-0.566
"FHCEVCGASFTQKGNLLRHIKL [46F_47H_49E_50V_52G_53A_54S_55F_67L_, Q9UKT9]",log2 fold change of degron read counts,[1],2.93
same,log2 fold change of degron read counts,[2],2.64
same,log2 fold change of degron read counts,[3],1.35
same,log2 fold change of degron read counts,compound: thalidomide,0.198
"FQCEVCGADFTQKGNLLRHIKL [46F_47Q_49E_50V_52G_53A_54D_55F_67L_, Q9UKT9]",log2 fold change of degron read counts,[1],-0.53
same,log2 fold change of degron read counts,[2],-0.0138
same,log2 fold change of degron read counts,[3],1.04
same,log2 fold change of degron read counts,compound: thalidomide,3.09
"FQCEVCGASFTQKGNLLRHIKL [46F_47Q_49E_50V_52G_53A_54S_55F_67L_, Q9UKT9]",log2 fold change of degron read counts,[1],2.49
same,log2 fold change of degron read counts,[2],2.89
same,log2 fold change of degron read counts,[3],2.13
same,log2 fold change of degron read counts,compound: thalidomide,3.53
"FICEVCGASFTQKGNLLRHIKL [46F_47I_49E_50V_52G_53A_54S_55F_67L_, Q9UKT9]",log2 fold change of degron read counts,[1],0.0302
same,log2 fold change of degron read counts,[2],2.88
same,log2 fold change of degron read counts,[3],2.44
same,log2 fold change of degron read counts,compound: thalidomide,2.95
"FRCEVCGASFTQKGNLLRHIKL [46F_47R_49E_50V_52G_53A_54S_55F_67L_, Q9UKT9]",log2 fold change of degron read counts,[1],2.07
same,log2 fold change of degron read counts,[2],1.56
same,log2 fold change of degron read counts,[3],2.15
same,log2 fold change of degron read counts,compound: thalidomide,2.07
"FACEVCGASFTQKGNLLRHIKL [46F_47A_49E_50V_52G_53A_54S_55F_67L_, Q9UKT9]",log2 fold change of degron read counts,[1],3.87
same,log2 fold change of degron read counts,[2],2.73
same,log2 fold change of degron read counts,[3],0.799
same,log2 fold change of degron read counts,compound: thalidomide,1.03
"FACNVCGASFTQKGNLLRHIKL [46F_47A_49N_50V_52G_53A_54S_55F_67L_, Q9UKT9]",log2 fold change of degron read counts,[1],1.32
same,log2 fold change of degron read counts,[2],0.642
same,log2 fold change of degron read counts,[3],-0.249
same,log2 fold change of degron read counts,compound: thalidomide,-1.16
"FMCEVCGASFTQKGNLLRHIKL [46F_47M_49E_50V_52G_53A_54S_55F_67L_, Q9UKT9]",log2 fold change of degron read counts,[1],1.39
same,log2 fold change of degron read counts,[2],1.79
same,log2 fold change of degron read counts,[3],2.94
same,log2 fold change of degron read counts,compound: thalidomide,2.05
"FCCNVCGASFTQKGNLLRHIKL [46F_47C_49N_50V_52G_53A_54S_55F_67L_, Q9UKT9]",log2 fold change of degron read counts,[1],0.743
same,log2 fold change of degron read counts,[2],0.454
same,log2 fold change of degron read counts,[3],0.99
same,log2 fold change of degron read counts,compound: thalidomide,0.32
"FYCEVCGASFTQKGNLLRHIKL [46F_47Y_49E_50V_52G_53A_54S_55F_67L_, Q9UKT9]",log2 fold change of degron read counts,[1],3.7
same,log2 fold change of degron read counts,[2],3.86
same,log2 fold change of degron read counts,[3],2.94
same,log2 fold change of degron read counts,compound: thalidomide,1.59
"FVCEVCGASFTQKGNLLRHIKL [46F_47V_49E_50V_52G_53A_54S_55F_67L_, Q9UKT9]",log2 fold change of degron read counts,[1],1.21
same,log2 fold change of degron read counts,[2],2.91
same,log2 fold change of degron read counts,[3],2.54
same,log2 fold change of degron read counts,compound: thalidomide,3.54
"FRCEICGRNFTQKGNLLRHIKL [46F_47R_49E_50I_52G_53R_54N_55F_67L_, Q9UKT9]",log2 fold change of degron read counts,[1],-2.69
same,log2 fold change of degron read counts,[2],-2.64
same,log2 fold change of degron read counts,[3],-1.31
same,log2 fold change of degron read counts,compound: thalidomide,-0.795
